This passage reports log2 fold change results from the supplement of paper PMC10849652.

Targets with a hit are over-represented here; the source holds about 7,900 in all. About 0.6% of all pairs of compound and target were hits. Unmarked numbers belong to inactive results.

UniProt Q92536, sequence (Q92536 whole entry, looked up): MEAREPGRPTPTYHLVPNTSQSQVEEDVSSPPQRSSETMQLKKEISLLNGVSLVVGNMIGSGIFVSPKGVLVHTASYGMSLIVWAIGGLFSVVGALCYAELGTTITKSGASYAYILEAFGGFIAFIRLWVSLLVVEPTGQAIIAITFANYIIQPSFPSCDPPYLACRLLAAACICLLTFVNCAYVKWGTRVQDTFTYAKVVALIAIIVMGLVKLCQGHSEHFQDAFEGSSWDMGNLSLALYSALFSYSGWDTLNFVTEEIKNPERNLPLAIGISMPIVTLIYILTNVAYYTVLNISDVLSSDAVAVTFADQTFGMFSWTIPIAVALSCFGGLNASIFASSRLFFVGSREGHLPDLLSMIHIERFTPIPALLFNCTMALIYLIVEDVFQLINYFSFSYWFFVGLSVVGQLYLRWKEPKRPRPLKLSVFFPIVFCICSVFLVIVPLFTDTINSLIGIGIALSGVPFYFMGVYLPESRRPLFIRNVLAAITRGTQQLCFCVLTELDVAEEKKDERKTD
UniProt Q02447, sequence (Q02447 whole entry, looked up): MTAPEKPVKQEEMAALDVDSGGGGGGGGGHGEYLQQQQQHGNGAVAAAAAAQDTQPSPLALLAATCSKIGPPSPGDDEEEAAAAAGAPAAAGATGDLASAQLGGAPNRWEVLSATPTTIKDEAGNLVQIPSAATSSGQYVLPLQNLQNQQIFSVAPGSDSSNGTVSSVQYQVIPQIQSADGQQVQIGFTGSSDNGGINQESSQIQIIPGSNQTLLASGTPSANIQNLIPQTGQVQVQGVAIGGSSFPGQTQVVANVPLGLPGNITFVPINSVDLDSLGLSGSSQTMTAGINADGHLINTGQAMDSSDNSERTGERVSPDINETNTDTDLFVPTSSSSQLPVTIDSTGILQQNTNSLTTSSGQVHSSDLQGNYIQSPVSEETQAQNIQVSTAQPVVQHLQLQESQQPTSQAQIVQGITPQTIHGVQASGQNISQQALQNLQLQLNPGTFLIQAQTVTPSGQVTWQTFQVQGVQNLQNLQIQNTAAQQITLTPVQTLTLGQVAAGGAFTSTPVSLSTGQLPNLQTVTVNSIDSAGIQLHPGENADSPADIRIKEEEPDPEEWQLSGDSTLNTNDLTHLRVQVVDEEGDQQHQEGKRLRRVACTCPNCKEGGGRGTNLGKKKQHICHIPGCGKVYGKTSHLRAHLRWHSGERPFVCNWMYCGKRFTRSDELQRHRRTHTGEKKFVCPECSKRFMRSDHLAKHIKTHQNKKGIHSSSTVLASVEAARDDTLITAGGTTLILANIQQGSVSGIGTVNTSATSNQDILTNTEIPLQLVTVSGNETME
UniProt Q8WVK2, sequence (Q8WVK2 whole entry, looked up): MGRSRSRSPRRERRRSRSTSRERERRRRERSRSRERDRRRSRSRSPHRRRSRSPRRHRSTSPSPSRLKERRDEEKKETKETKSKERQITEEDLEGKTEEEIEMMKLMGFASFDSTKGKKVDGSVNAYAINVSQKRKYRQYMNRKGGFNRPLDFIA
UniProt Q9Y5B9, sequence (Q9Y5B9 whole entry, looked up): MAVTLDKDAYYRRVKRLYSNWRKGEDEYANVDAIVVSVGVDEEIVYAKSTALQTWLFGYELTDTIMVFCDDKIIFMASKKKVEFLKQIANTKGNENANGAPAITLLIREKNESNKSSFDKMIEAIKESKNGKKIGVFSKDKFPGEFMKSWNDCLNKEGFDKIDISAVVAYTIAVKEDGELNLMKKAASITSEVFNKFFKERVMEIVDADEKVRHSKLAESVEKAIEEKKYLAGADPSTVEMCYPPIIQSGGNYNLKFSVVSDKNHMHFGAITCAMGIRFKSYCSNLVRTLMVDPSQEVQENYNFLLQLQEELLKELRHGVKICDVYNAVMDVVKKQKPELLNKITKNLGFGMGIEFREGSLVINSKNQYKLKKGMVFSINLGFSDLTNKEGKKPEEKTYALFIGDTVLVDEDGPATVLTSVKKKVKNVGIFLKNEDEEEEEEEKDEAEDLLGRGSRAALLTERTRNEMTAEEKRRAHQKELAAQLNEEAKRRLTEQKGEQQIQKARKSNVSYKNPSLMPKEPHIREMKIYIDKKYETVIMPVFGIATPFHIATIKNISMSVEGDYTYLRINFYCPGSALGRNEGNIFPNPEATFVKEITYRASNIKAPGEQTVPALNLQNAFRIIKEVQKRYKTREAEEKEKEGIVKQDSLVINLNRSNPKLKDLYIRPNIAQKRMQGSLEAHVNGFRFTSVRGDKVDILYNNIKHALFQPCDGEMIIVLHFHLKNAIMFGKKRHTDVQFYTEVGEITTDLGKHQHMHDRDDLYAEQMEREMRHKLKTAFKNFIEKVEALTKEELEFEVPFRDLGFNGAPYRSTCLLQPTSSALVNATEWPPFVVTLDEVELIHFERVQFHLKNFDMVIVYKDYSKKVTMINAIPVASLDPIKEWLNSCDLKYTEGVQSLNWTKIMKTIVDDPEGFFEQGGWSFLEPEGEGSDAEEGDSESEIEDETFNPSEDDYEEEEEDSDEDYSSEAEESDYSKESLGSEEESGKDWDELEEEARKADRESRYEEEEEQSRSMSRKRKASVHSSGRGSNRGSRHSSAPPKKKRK
UniProt Q9NZ01, sequence (Q9NZ01 whole entry, looked up): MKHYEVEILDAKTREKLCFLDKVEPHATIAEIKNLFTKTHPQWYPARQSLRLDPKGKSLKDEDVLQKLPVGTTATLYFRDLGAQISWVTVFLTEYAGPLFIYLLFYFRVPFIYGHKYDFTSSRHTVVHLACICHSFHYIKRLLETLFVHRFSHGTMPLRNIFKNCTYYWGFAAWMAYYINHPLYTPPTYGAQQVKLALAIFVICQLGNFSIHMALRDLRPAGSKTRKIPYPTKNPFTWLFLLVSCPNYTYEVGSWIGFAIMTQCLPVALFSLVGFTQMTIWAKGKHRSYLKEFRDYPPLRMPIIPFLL
UniProt Q96CQ1, sequence (Q96CQ1 whole entry, looked up): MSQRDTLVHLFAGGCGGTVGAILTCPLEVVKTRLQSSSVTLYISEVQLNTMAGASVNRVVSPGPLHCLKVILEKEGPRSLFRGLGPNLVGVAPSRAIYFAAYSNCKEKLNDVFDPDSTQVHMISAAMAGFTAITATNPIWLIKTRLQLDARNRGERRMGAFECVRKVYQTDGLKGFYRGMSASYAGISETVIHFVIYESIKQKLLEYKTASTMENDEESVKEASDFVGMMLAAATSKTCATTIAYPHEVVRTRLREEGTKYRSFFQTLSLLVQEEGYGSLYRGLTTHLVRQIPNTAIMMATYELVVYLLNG
UniProt P63165, sequence (P63165 whole entry, looked up): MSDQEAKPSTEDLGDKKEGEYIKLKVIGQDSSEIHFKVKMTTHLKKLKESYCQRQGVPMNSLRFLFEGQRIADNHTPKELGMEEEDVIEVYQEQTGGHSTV
UniProt Q8WXA9, sequence (Q8WXA9 whole entry, looked up): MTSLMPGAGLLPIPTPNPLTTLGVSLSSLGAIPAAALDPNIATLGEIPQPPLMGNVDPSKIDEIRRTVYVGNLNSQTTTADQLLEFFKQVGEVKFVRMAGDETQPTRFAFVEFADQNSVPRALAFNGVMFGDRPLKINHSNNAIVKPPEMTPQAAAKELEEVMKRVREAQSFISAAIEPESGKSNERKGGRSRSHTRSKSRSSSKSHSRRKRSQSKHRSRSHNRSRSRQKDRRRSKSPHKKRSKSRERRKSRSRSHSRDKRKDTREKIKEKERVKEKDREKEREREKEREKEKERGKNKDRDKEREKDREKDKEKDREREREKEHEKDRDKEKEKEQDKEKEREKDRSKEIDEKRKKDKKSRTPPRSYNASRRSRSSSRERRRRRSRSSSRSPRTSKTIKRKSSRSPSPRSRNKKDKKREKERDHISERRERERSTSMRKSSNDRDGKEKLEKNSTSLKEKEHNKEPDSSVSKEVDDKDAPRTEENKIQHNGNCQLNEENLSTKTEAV
UniProt P84103, sequence (P84103 whole entry, looked up): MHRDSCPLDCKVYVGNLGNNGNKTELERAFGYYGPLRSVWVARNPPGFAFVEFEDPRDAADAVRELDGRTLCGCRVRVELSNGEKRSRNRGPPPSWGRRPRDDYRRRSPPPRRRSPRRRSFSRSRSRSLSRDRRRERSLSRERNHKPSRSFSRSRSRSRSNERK
UniProt Q8NEF9, sequence (Q8NEF9 whole entry, looked up): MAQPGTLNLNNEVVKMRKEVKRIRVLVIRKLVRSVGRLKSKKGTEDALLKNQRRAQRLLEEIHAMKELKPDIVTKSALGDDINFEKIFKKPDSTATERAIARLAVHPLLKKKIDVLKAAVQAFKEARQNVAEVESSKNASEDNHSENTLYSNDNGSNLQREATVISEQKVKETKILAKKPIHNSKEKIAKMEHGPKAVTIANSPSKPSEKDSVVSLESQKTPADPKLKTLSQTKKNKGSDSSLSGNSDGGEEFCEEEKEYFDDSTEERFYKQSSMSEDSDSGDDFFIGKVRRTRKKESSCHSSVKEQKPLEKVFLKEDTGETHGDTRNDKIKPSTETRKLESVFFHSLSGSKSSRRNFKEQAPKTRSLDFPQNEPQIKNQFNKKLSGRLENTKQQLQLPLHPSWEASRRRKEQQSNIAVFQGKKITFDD
UniProt Q15796, sequence (Q15796 whole entry, looked up): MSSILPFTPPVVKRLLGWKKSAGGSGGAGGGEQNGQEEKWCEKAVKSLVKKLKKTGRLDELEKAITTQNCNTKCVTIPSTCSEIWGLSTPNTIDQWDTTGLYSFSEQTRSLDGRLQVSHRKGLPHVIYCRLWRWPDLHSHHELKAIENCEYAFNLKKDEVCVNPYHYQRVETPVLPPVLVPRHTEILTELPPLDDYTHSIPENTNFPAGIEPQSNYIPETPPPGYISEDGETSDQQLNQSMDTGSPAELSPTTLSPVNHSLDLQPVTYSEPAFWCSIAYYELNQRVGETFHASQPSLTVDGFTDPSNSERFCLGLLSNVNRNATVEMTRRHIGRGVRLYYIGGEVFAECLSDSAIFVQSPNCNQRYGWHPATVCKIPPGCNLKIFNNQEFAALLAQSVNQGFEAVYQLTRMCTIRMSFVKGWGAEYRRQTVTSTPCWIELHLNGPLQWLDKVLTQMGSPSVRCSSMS

Compound in the experiment: COC1=CC=C(C=C1)CN2C=CC3=C2C=C(C=C3)C(=O)NO
Nature of the experiment: log2 fold change, soluble protein after heating vs DMSO (PISA); higher = thermal stabilisation; K562 cells, 10 uM, 30 min; active = over 0.2 and 3.5 SD of the protein, either way, in both replicates (recomputed). The gist of the method:
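Quantification of soluble protein used TMTpro 16plex LC-MS/MS, with channel sums equalised. Samples were the supernatant after 21,000xg for 90 min of pooled aliquots from K562 cells (2×10^6 cells/mL) treated with 10 μM compound for 30 min, heated for 3 min over 48°C-58°C, and extracted in PBS with 0.5% NP-40 at 4°C. Values, from duplicates, describe thermal stability against control samples on a log2 fold-change scale.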
As to SNRNP27 (UniProt Q8WVK2), the log2 fold change is -0.075. Turning to SRP68 (UniProt Q9UHB9), the log2 fold change was 0.024.

Take SP3 (UniProt Q02447): the log2 fold change was -0.001. For the target TLK2 isoform 2 (UniProt Q86UE8), the log2 fold change was -0.019. STAT6 (UniProt P42226): the log2 fold change is 0.019. Take SLC38A9 (UniProt Q8NBW4): the log2 fold change is 0.033. Consider STAM2 (UniProt O75886), for which the log2 fold change was -0.006. Next, SLC30A7 (UniProt Q8NEW0): -0.105; STARD7 (UniProt Q9NQZ5): 0.006; SUMO1 (UniProt P63165): -0.363. Next, STAT5A (UniProt P42229): 0.034; SRPRA (UniProt P08240): 0.008.

Turning to TBC1D15 isoform 3 (UniProt Q8TC07), the log2 fold change was -0.063. Turning to TFRC (UniProt P02786), the log2 fold change was 0.009.

As for SRSF7 (UniProt Q16629), the log2 fold change was -0.089. On to TAMM41 isoform 3 (UniProt Q96BW9), for which the log2 fold change was -0.027.

In the case of STK38 (UniProt Q15208), the log2 fold change was 0.029. Next, SLC6A6 (UniProt P31641): -0.1; TBC1D23 (UniProt Q9NUY8): 0.07. Turning to SMAD9 (UniProt O15198), the log2 fold change was -0.002.

For SRSF3 (UniProt P84103), the log2 fold change was -0.226.

For the target TBCD (UniProt Q9BTW9), the log2 fold change was -0.017. The value for TECR (UniProt Q9NZ01) was -0.031; that for STK39 (UniProt Q9UEW8) was -0.016. For TAF9 (UniProt Q16594), the log2 fold change was 0.066. Regarding SUPT16H (UniProt Q9Y5B9), the log2 fold change was 0.106.

Turning to SRFBP1 (UniProt Q8NEF9), the log2 fold change was 0.013. On to SLC9A6 isoform 2 (UniProt Q92581), for which the log2 fold change is -0.077. Next, SNX11 (UniProt Q9Y5W9): 0.025; SREK1 isoform 2 (UniProt Q8WXA9): 0.26. The value for SMAD2 (UniProt Q15796) was -0.011; that for TBC1D5 isoform 2 (UniProt Q92609) was 0.048. Next, SLC25A36 (UniProt Q96CQ1): 0.006; SLC7A6 (UniProt Q92536): -0.236 (active); SUGP1 (UniProt Q8IWZ8): 0.027. For TAOK1 (UniProt Q7L7X3), the log2 fold change is -0.046. With STXBP5 (UniProt Q5T5C0), the log2 fold change was -0.012. Turning to SURF1 (UniProt Q15526), the log2 fold change was 0.053.
